The subject of test [1] is PRMT1 (protein arginine N-methyltransferase 1). The experiment in a line: small molecules binding arginine methyltransferase PRMT1 – biochemical, small-molecule microarray, 635 nm fluorescence, primary screen (AID 1088).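 Also: binding of Prmt1 protein to compounds spotted on small-molecule microarray slides.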 The conditions noted are these: higher = more signal.
Test [2] is described as follows: growth effects on S. cerevisiae YJM789 – YJM789 clinical isolate, OD600, 24 h, basal, primary screen (AID 1089).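 Also: growth of clinical yeast isolate S. cerevisiae YJM 789 seeded 1000 cells per well; test concentration not given here.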 Particulars: higher = more signal, called active from +8 up or from −8 down.
Test [3] in a line: S. pombe growth modifiers, basal conditions – strain 972, OD600, 24 h, no modulator, primary screen (AID 1090).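 Also: basal condition with compound alone and no growth modifier present; test concentration not given here.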 Particulars: S. pombe 972 growth, higher = more signal, called active from +8 up or from −8 down.
Test [4] in a line: budding yeast growth modifiers under rapamycin – strain BY4716, OD600, 96 h, primary screen (AID 1091). Also: test concentration not given here. The conditions noted are these: S. cerevisiae BY4716 + rapamycin, higher = more signal, called active from +8 up or from −8 down.
Test [5] deals with Torsin-1A-interacting protein 2 (Homo sapiens) (UniProt Q8NFQ8). The experiment in a line: small molecules binding lysate-expressed LULL1 – cell lysate, human LULL1 lysate, 635/667 nm fluorescence, primary screen (AID 1092).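 Also: probe is lysate of COS7 cells overexpressing human LULL1; score merges per-feature 667 nm fluorescence with signal-to-noise.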 Particulars: small-molecule microarray, hLULL1 lysate binding, 635 nm fluorescence; higher = more signal.
Sequence of Torsin-1A-interacting protein 2 (Homo sapiens) (Q8NFQ8 whole entry, looked up): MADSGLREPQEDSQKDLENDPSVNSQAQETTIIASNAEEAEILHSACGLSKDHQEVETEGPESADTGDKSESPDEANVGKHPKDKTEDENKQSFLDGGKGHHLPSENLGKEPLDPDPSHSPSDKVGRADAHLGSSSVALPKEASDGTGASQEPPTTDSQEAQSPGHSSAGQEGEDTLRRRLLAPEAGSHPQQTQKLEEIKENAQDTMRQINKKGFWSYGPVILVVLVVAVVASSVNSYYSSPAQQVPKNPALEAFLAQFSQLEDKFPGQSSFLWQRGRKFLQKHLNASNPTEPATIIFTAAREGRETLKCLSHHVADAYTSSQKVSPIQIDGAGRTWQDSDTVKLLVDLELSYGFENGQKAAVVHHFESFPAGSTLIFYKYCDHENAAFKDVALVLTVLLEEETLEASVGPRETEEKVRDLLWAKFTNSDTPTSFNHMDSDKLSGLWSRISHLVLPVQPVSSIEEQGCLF
Test [6] can be described thus: optical density change of DRC41 E. coli – strain DRC41, OD650, 24 h, E. coli filamentation project, primary screen (AID 1093).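 Also: MC1000 strain lacking acrAB efflux and sulA so SOS filamentation is blocked; test concentration not given here.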 The conditions noted are these: E. coli DRC41 growth, higher = more signal, called active from +8 up or from −8 down.
The nature of test [7]: probe aLefty2 binding to arrayed compounds – biochemical, biotinylated probe, 635/667 nm fluorescence, primary screen (AID 1094).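 Also: score merges spot fluorescence near 667 nm with spot signal-to-noise ratio.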 The conditions noted are these: small-molecule microarray, higher = more signal.
Test [8] relates to Noggin (protein binding on small-molecule microarray). The experiment in a line: small molecules binding Noggin protein – biochemical, 635/667 nm fluorescence, primary screen (AID 1095).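 Also: score merges 667 nm feature fluorescence with signal to noise over triplicate slides.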 The conditions noted are these: 635 nm fluorescence, higher = more signal.
The target in test [9] is Neurogenic locus notch homolog protein 3 (Homo sapiens) (UniProt Q9UM47). Briefly: small molecules binding NOTCH3 protein – biochemical, 635/667 nm fluorescence, primary screen (AID 1096). The conditions noted are these: small-molecule microarray, 635 nm fluorescence, higher = more signal.
Sequence of Neurogenic locus notch homolog protein 3 (Homo sapiens) (Q9UM47 whole entry, looked up): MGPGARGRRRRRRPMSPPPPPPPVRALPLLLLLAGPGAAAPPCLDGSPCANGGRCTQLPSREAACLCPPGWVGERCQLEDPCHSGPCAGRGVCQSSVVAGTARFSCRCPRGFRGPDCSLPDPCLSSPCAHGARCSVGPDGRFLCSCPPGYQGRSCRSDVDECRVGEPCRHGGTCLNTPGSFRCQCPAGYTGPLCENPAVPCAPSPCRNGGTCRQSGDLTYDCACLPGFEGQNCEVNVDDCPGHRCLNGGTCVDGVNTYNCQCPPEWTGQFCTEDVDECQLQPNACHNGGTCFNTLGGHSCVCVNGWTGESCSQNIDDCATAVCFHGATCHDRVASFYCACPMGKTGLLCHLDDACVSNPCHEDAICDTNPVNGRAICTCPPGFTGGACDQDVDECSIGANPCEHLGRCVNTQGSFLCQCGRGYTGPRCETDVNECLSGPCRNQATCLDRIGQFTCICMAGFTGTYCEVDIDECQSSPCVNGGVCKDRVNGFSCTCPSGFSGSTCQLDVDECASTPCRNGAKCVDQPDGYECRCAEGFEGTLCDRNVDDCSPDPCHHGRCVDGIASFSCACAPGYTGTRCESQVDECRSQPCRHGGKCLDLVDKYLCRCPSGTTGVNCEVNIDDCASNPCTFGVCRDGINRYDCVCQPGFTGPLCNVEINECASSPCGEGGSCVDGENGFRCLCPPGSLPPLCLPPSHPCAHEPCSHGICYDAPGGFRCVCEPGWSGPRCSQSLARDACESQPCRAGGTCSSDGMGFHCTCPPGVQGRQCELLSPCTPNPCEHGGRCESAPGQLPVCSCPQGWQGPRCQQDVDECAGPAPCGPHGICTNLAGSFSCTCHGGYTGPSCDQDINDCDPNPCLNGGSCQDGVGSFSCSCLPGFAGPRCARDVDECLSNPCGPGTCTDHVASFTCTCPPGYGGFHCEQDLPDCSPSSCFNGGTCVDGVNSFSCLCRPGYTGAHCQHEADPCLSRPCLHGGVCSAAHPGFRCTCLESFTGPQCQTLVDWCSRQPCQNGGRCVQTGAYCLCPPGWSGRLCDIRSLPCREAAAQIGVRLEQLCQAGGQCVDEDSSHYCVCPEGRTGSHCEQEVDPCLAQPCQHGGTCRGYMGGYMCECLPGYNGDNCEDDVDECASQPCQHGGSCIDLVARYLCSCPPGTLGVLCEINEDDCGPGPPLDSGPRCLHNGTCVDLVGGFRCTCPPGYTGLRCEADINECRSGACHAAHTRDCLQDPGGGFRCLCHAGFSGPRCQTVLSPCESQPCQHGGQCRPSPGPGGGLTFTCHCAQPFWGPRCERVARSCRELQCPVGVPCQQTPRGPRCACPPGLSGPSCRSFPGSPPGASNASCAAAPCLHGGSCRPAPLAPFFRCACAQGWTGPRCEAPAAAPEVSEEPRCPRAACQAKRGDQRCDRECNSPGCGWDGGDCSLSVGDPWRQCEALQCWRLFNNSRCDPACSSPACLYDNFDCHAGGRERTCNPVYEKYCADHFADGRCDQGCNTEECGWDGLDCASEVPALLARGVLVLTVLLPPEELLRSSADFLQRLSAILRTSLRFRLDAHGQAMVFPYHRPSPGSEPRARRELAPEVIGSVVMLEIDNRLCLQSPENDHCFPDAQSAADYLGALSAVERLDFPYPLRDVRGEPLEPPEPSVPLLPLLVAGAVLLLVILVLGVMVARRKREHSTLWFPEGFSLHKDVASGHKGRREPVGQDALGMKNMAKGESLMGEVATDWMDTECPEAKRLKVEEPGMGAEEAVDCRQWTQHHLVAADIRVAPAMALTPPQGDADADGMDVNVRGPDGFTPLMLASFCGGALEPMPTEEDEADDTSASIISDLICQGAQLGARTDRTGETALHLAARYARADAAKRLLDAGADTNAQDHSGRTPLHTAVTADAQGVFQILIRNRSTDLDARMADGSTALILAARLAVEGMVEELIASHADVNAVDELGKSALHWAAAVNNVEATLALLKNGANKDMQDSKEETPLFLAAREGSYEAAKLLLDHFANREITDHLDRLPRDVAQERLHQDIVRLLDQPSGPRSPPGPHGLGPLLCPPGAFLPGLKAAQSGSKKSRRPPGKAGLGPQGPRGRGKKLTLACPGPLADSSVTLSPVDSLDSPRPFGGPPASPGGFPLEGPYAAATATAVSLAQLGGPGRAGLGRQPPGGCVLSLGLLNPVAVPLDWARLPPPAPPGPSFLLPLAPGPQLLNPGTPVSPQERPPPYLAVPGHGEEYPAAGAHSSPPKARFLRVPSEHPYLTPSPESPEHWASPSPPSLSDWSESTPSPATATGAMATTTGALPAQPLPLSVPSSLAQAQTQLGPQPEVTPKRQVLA
The nature of test [10]: probe aEGFR binding to arrayed compounds – biochemical, biotinylated probe, 635/667 nm fluorescence, primary screen (AID 1097).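 Also: probe is a biotinylated anti-EGFR antibody binding compounds printed on slides; score combines fluorescence near 667 nm and signal to noise of each spot.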 The conditions noted are these: small-molecule microarray, higher = more signal.

The source made the active and inactive calls.

For the compound `COc1cccc([C@H]2Oc3ccc(OC)cc3C(=NO[C@H](C)c3cn([C@@H]4COC[C@H]4O)nn3)[C@@H]2O)c1`, the composite z-score was -0.499 in test [1]; -0.077 in test [5]; -0.126 in test [7]; -0.427 in [8]; -1.34 in test [9]; -0.267 in [10]. Moreover, the z-score was 0.0141 (inactive) in [2], 0.874 (inactive) in test [3], 0.467 (inactive) in test [4] and -0.398 (inactive) in test [6].
Regarding `CO[C@H]1COC(=O)[C@@H]2CCCN2C(=O)CC=C[C@@H](C)[C@H](OC)COC(=O)CC=C[C@@H]1C`, the composite z-score is 1.54 in test [1]; -0.361 in test [5]; -0.0208 in test [7]; 1.48 in test [8]; 0.991 in [9]; 0.34 in test [10]. For the same compound, the z-score was -1.94 (inactive) in test [2], -1.32 (inactive) in test [3], -0.611 (inactive) in test [4] and -0.323 (inactive) in test [6].
Take `CCOC(=O)[C@H](Cc1ccccc1)NC(=O)CCC1CC(OC(=O)NCc2ccc3c(c2)OCO3)CC2(CCCC(COC(=O)NCC3CCCCC3)O2)O1` (stereo not given in full): the composite z-score in test [1] was 1.55; in [5], 2.62; in [7] it was -0.157; in test [8], 0.742; in test [9], 1.11; in test [10], 0.0632. Further, the z-score is -0.827 (inactive) in test [2], 0.455 (inactive) in test [3], -0.38 (inactive) in [4] and -0.201 (inactive) in test [6].
Take `C[C@@H](c1ccccc1)N1C(=O)[C@H]2[C@H]3[C@H](O)[C@H](O)CC(=NNC(=O)OCc4ccccc4)[C@H]3CC[C@H]2C1=O`: the composite z-score was -0.26 in test [1]; 0.71 in test [5]; 0.2 in [7]; 0.124 in test [8]; -0.246 in test [9]; 0.229 in [10]. In addition, the z-score in test [2] was 0.547 (inactive); in [3] it was 0.408 (inactive); in [4] it was 0.698 (inactive); in test [6] it was 0.687 (inactive).
`CC(C)[Si]1(C(C)C)O[C@@H](c2ccccc2)c2cc(C3CC3)nc(-c3ccccc3)c21`: the composite z-score is 0.0587 in test [1]; -0.332 in test [5]; -0.34 in test [7]; -0.207 in test [8]; 0.492 in test [9]; -0.0304 in [10]. Further, the z-score is -0.443 (inactive) in [2], -5.5 (inactive) in test [3], -0.215 (inactive) in test [4] and -0.867 (inactive) in test [6].
`C[C@@H](c1ccccc1)N1C(=O)[C@H]2[C@H]3[C@H](O)C=CC(=O)[C@@H]3CC[C@H]2C1=O`: the composite z-score in test [1] is 0.595; in test [5], -0.309; in test [7] it was -0.252; in [8], 0.421; in [9], 0.698; in test [10], -0.0649. Further, the z-score is -0.432 (inactive) in [2], -0.271 (inactive) in [3], -0.402 (inactive) in test [4] and 0.372 (inactive) in [6].
As for `CCCNC(=O)OC[C@H]1O[C@H](CCON=C2[C@H]3CCn4c(=O)n(-c5ccccc5)c(=O)n4[C@H]3[C@H](O)[C@@H]3O[C@H]23)C=C[C@@H]1Oc1ccc(OC)cc1`, the composite z-score in [1] was 0.615; in test [5], 0.507; in test [7], -0.234; in test [8] it was 0.388; in [9], 0.242; in [10], -0.253. For the same compound, the z-score in [2] is -0.285 (inactive); in [3], 0.0063 (inactive); in [4], -0.0824 (inactive); in test [6], 0.317 (inactive).
As for `C[N+](C)(C)CCCCCCNC(=O)[C@@H]1C[C@@H]2C(=O)N3CCC[C@H]3C(=O)N2[C@@H]1c1cccc(OCCO)c1`, the composite z-score was 1.44 in [1]; 3.14 in test [5]; -0.0898 in [7]; 1.88 in test [8]; 0.245 in test [9]; -0.0967 in [10]. In addition, the z-score in test [2] is -1.6 (inactive); in test [3], -0.0376 (inactive); in [4] it was -1.06 (inactive); in test [6] it was 0.784 (inactive).
For the compound `C=CC[C@@H]1C=C[C@H](ON=C[C@@H](OC)[C@H](C)C=CCC(=O)OC)[C@@H](CO)O1`, the composite z-score is 0.325 in test [1]; 0.485 in [5]; -0.124 in test [7]; 0.471 in test [8]; -0.39 in [9]; 0.0129 in test [10]. For the same compound, the z-score is 0.78 (inactive) in [2], 0.173 (inactive) in test [3], 0.634 (inactive) in [4] and 0.23 (inactive) in test [6].
For the compound `C#CCCCON=C1C[C@@H](O)[C@@H](O)[C@@H]2[C@@H]3C(=O)N(Cc4ccccc4)C(=O)[C@@H]3CC[C@H]12`, the composite z-score in test [1] was 0.0491; in test [5] it was -0.172; in [7] it was -0.0294; in test [8], 0.407; in test [9], 0.297; in [10] it was -0.102. Further, the z-score was -0.609 (inactive) in test [2], -0.216 (inactive) in test [3], -1.49 (inactive) in test [4] and -0.0603 (inactive) in test [6].
For `CCCC[C@@H]1C[C@H]1[C@@H](NS(=O)(=O)c1cccc2cccnc12)c1ccc(-c2ccccc2)cc1`, the composite z-score in test [1] is -1.42; in [5], 1.26; in test [7], 0.0141; in [8], -0.696; in test [9] it was 0.32; in test [10], -0.0728. The z-score was 0.0994 (inactive) in test [2], 1.16 (inactive) in test [3], 0.676 (inactive) in test [4] and -0.781 (inactive) in test [6].
Take `C=C(/C(=C/C[C@H](OC(=O)c1ccncc1)c1ccc(OCCO)cc1)c1cnc2ccccc2c1)C(C)C`: the composite z-score in test [1] is 1.55; in test [5], 1.12; in [7], -0.0985; in test [8], 1.48; in [9] it was 1.03; in test [10], -0.0251. Besides, the z-score was -0.442 (inactive) in test [2], -1.82 (inactive) in test [3], 0.706 (inactive) in test [4] and -0.13 (inactive) in test [6].

Values taken from PubChem BioAssay.
